We go through 92 compounds from PubChem BioAssay AID1778 (Sanford-Burnham Center for Chemical Genomics, 2009).

Screen size: about 290,000 compounds; about 260 (0.09%) were called active. Shown is part of a subset that was picked to be rich in actives. Potency and affinity values are given separately. Unmarked numbers belong to inactive results. Rule as the data show it: active = inhibition above about 50%; inactive = the rest.

Sequence of Kappa-type opioid receptor (Homo sapiens) (P41145 whole entry, looked up): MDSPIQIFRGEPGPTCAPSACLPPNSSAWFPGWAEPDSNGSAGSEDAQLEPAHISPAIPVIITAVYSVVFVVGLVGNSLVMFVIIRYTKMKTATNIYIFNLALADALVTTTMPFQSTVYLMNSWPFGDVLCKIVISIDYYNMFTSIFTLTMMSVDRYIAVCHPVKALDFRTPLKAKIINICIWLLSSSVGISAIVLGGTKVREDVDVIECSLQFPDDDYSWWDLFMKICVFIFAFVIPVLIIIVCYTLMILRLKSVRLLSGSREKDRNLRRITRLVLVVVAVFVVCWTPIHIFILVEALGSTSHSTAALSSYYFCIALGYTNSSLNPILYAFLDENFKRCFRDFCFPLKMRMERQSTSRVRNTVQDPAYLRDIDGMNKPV

The experiment addresses Kappa-type opioid receptor (Homo sapiens) (UniProt P41145). The experiment is described as follows: KOR antagonists, beta-arrestin recruitment, cell-based, luminescence, uHTS (AID 1778). To be noted: antagonist mode, active compounds read high; at 10 µM unless noted.
Consider `CC(NC(=O)c1cc2cc([N+](=O)[O-])ccc2oc1=O)C1CCCO1` (configuration not stated), for which the inhibition is -4.3% [at 20 µM].

As to `CCOC(=O)C1(Cc2ccccc2)CCN(Cc2cc(OC)c3c(c2)OCO3)CC1`, the inhibition was -13.9% [at 20 µM].

On to `Cc1ccc(NC(=O)c2cc(N3C(=O)CCC3=O)ccc2N2CCOCC2)cc1`, for which the inhibition was -2.1% [at 20 µM].

`S=c1sc2c(N3CCOCC3)ncnc2n1-c1ccccc1`: the inhibition was -30.9%.

On to `O=C(COC(=O)c1c(F)cccc1F)NCCNC(=O)COC(=O)c1c(F)cccc1F`, for which the inhibition is -58.8%.

For the compound `COc1ccc(C[C@H]2CN3C(=NC[C@@H]3Cc3ccc(O)cc3)N2C[C@H](C)NC(=O)c2ccc(C)c(Br)c2)cc1`, the inhibition is 15.3%.

Consider `Cc1ccc2oc(Nc3nc(C)c(C)c(C)n3)nc2c1`, for which the inhibition is 6.8%.

On to `COc1ccccc1NC(=O)CN1CC(=O)Nc2ccccc21`, for which the inhibition is 0%.

Regarding `Oc1[nH]c2ccccc2c1N=NC(=S)NCC1CCCO1` (configuration not stated), the inhibition was -22%.

With `Cc1ccc(Cl)cc1NC(=S)Nn1cnnc1`, the inhibition was -13.2%.

Turning to `O=C1CNC(=S)N1c1nc2ccccc2s1`, the inhibition was 18.9%.

In the case of `NS(=O)(=O)c1ccc(NC(=O)Nc2ccc(S(N)(=O)=O)cc2)cc1`, the inhibition was 27.6%.

On to `CCOC(=O)c1cnn(-c2nc(C)nc3sc4c(c23)CCC4)c1N`, for which the inhibition is -9.9%.

Regarding `C#CCOCCOCCOCCNc1nc(N2CCN(C(=O)[C@H](C)n3cc(CCCN=C(N)N)nn3)CC2)nc(N2CCN(C(=O)[C@H](CCCCN)n3cc(CCCC)nn3)CC2)n1`, the inhibition is -17.1%.

In the case of `COc1ccc(NS(=O)(=O)c2cc(NC(=O)c3cccnc3Cl)ccc2N2CCCC2)cc1`, the inhibition is 37.4%.

As for `CCCCCC(=O)N/N=C(\C)c1ccccn1`, the inhibition was 10.5%.

With `O=C(CSc1nnc2c(Cl)cc(C(F)(F)F)cn12)N(Cc1ccccc1)Cc1ccccc1`, the inhibition was 1%.

In the case of `COc1ccc(CNC(=S)NCc2ccc(Cl)cc2)cc1OC`, the inhibition was -4.7%.

On to `CN(CC(=O)Nc1cccnc1)S(=O)(=O)c1cc(Cl)ccc1Cl`, for which the inhibition was 4.2%.

Take `CCOc1ccc(CCNS(=O)(=O)c2cnc[nH]2)cc1OCC`: the inhibition was -14.7%.

Turning to `COc1ccc(NC(=O)/C(Cl)=C(/Cl)S(=O)(=O)Cc2ccc(C)cc2)cn1`, the inhibition was 47.9%.

As for `CCOC(=O)N1CCN(S(=O)(=O)c2ccc(C(=O)N(CCCN(C)C)c3nc4ccc(Cl)cc4s3)cc2)CC1`, the inhibition was -7.9%.

Regarding `CCc1ccc(-n2c(=O)c3c(C)c(C(=O)N(C)C)sc3n(CC(=O)NCc3ccco3)c2=O)cc1`, the inhibition was -11.4%.

`COc1ccc(CCN2C(=O)C(Oc3ccccc3)C2c2ccc3c(c2)OCO3)cc1` (configuration not stated): the inhibition is -53.4%.

Take `O=C(N/N=C/c1cc2cc3c(cc2nc1Cl)OCO3)c1ccncc1`: the inhibition was -14.5%.

With `CCNC(=S)N=Nc1c(O)n(Cc2ccc(Cl)cc2)c2ccccc12`, the inhibition was -4.3%.

With `C/C(=N/NC(=O)c1ccccn1)c1ccc(O)cc1`, the inhibition was 12.9%.

With `O=C1C(=O)N(CCCn2ccnc2)C(c2ccc(Br)cc2)/C1=C(\O)c1ccc2c(c1)OCCO2` (configuration not stated), the inhibition is -11.2%.

Take `Cc1cccc(Cc2cnc(N3C(=N)SC(c4ccccc4)C3=O)s2)c1` (configuration not stated): the inhibition was -7.2%.

Regarding `Cn1c(C(=O)NCc2cccnc2)cc2sccc21`, the inhibition is 26.2%.

For `CCCSc1cc(NCCOC(=O)CCC)c([N+](=O)[O-])c2nonc12`, the inhibition was -2.8%.

Consider `C=CCN1C(=O)/C(=C\C=C2\N(C)c3ccccc3C2(C)C)SC1=S`, for which the inhibition was 3.2%.

For the compound `FC(F)(F)c1cnc(N2CCCN(C(=S)Nc3ccccc3)CC2)c(Cl)c1`, the inhibition is -20.9%.

Turning to `Cc1cccc(C(=O)c2ccccc2C(=O)O)c1`, the inhibition was 19.6%.

`CC1(C)Cc2c(sc3ncn4nnnc4c23)CO1`: the inhibition is -7.5%.

Regarding `Cc1nc(Cl)c(C(=O)NCc2ccccc2)c(C)c1Cl`, the inhibition was 7.6%.

Consider `N#Cc1ccc(CN2CCN(C(=O)c3ccccc3)CC2)c(Cl)c1`, for which the inhibition was -1.5%.

As for `COc1ccccc1-c1ccc(Nc2cccc(C(F)(F)F)c2)nn1`, the inhibition is -2.2%.

Take `CCOC(=O)c1ccc(N/N=C/c2cc(Br)cc([N+](=O)[O-])c2O)cc1`: the inhibition was 60.8% [at 20 µM] (active).

Regarding `CC(=O)Oc1ccc(C23CC4CC(CC(C4)C2)C3)cc1C(=O)O`, the inhibition is -9%.

In the case of `COc1ccc(N(C(=O)c2ccco2)S(=O)(=O)c2ccccc2)cc1`, the inhibition was -19.2%.

As to `Cc1cccnc1Nc1nc(-c2ccc(O)cc2)cs1`, the inhibition is 17.8%.

Turning to `COc1ccc(C(=O)/C=C/C(=O)N(CC(=O)NC2CCCCC2)Cc2ccccc2OC)c(O)c1`, the inhibition was 56.3% (active).

Consider `COc1ccccc1NC(=O)c1cc2c(CO)cnc(C)c2oc1=Nc1cccc(C(N)=O)c1`, for which the inhibition was 21.7%.

As to `CCOc1ccc2nc(NC(=O)c3cnccn3)sc2c1`, the inhibition was -3.8%.

For `CC(=O)N1N=C(c2ccccc2)CC1c1cccc([N+](=O)[O-])c1` (configuration not stated), the inhibition is -7% [at 20 µM].

Regarding `O=C1CCCC(=NCc2ccco2)C1`, the inhibition was -29.5%.

For the compound `O=C(Nc1nnc(C2=COCCO2)o1)c1cccc(C(F)(F)F)c1`, the inhibition is 16%.

With `CCCc1ccc2oc(C(=O)N(C)CCn3ccnc3C)c(C)c2c1`, the inhibition was -19.1% [at 20 µM].

For the compound `COc1ccc(-n2nc3c(N)n[nH]c3cc2=O)cc1`, the inhibition is -30.3% [at 20 µM].

Take `CCOc1ccc(/C=C2\SC(=S)N(C(C(=O)O)c3ccccc3)C2=O)cc1OC` (configuration not stated): the inhibition is 9.7%.

Consider `CCOc1ccc(C(=O)/C=C/Nc2ccc(S(=O)(=O)N=C(N)N)cc2)cc1`, for which the inhibition is 1%.

With `CN(C)c1cc(Nc2cccc(O)c2)c([N+](=O)[O-])c2nonc12`, the inhibition is -7.7%.

`COc1ccc(CCC(N)=O)cc1OC`: the inhibition was -31.9%.

Take `COc1ccc(OCCSc2nnc(C)n2-c2ccccc2)cc1`: the inhibition was -14.2%.

Take `Cc1ccn2c(CNCCCn3cccn3)c(C(=O)N3CCCCCC3)nc2c1`: the inhibition is 13.8% [at 20 µM].

As for `COC(=O)c1ccc(N/N=C/c2cc([N+](=O)[O-])cc(OC)c2O)cc1`, the inhibition was -4.6%.

For `O=C(COc1ccc2c(C(F)(F)F)cc(=O)oc2c1)NCc1cccs1`, the inhibition is -40.4%.

As to `Cc1ccc(NC(=O)c2ccc(Nc3c([N+](=O)[O-])cc([N+](=O)[O-])cc3[N+](=O)[O-])cc2)cc1`, the inhibition is 1.3%.

`CCN1CCN(C(=S)c2ccc(Cl)cc2)CC1`: the inhibition is 12.5%.

In the case of `O=C(NCc1ccco1)C(=O)c1cn(CC(=O)N2CCCC2)c2ccccc12`, the inhibition was -7.4%.

On to `CCOC(=O)N1CCN(C(=O)COc2cccc3c2CCN(Cc2cccc(C)c2)C3=O)CC1`, for which the inhibition was 8%.

`COc1ccc(C(=O)N/C(=C/c2ccco2)C(=O)N2CCCCCC2)cc1`: the inhibition is -0.8%.

Turning to `CC(C)Cn1c(C(C)NC(=O)Cc2ccccc2)nc2ccccc21` (configuration not stated), the inhibition is -13.7%.

As for `CN(C)S(=O)(=O)c1cccc(N=c2scc(-c3ccc4c(c3)NC(=O)CO4)n2CC2CCCO2)c1` (configuration not stated), the inhibition was -17.4%.

As for `Oc1c(N=Nc2ccc(F)cc2)ccc2ccccc12`, the inhibition was 7.2% [at 20 µM].

In the case of `CC(CCc1ccccc1)NC(=O)c1cccc(F)c1` (configuration not stated), the inhibition is -19.3% [at 20 µM].

As to `Cc1cnc(C)c(N2CCN(Cc3nc(-c4ccccc4)no3)CC2)n1`, the inhibition is -15.2%.

With `NNC(=O)c1ccc(CSc2cccc3cccnc23)cc1`, the inhibition was -21.6%.

On to `CCCn1c2ccccc2c2cnn(CC(=O)NCCN(C)C)c(=O)c21`, for which the inhibition was -19%.

For the compound `CC1(C)CNC(=O)CC(C)(C)N1O`, the inhibition is 8.7%.

With `Cc1cc(C)cc(N2C(N)=NC(N)=NC2c2ccccc2F)c1` (configuration not stated), the inhibition was 1.5%.

With `O=C(Nc1ccc(C(F)(F)F)cc1)c1ccc2ncsc2c1`, the inhibition is -15.9%.

For the compound `CC1(C)CC(=O)C(N=Nc2cccc(S(=O)(=O)N3CCOCC3)c2)=C(O)C1`, the inhibition was -0.5%.

As for `CC(=O)O[C@@H]1[C@H]2[C@@H](C[C@@H](C)[C@@H]3C=CC(=O)[C@@]13C)OC(=O)[C@@H]2C`, the inhibition is 23.9%.

With `Cc1[nH]oc(=O)c1N=Nc1ccccc1`, the inhibition is -11%.

As to `Cc1ccc(C(=O)Nc2nnc(-c3ccco3)o2)cc1C`, the inhibition is 40.8%.

Consider `Cn1c(=O)n(CCN2CCOCC2)c(=O)c2c1nc1n2CCCN1c1ccccc1`, for which the inhibition is 51.1% (active).

With `CNC(=O)COC(=O)c1ccccc1C(=O)c1ccc(Cl)c([N+](=O)[O-])c1`, the inhibition was -7.4%.

Consider `COc1cccc(N2C(=O)C3C(C2=O)C3(c2ccccc2)c2ccccc2)c1` (configuration not stated), for which the inhibition is -3.2%.

On to `CN1CCC(N(C)S(=O)(=O)c2ccc(F)cc2F)CC1`, for which the inhibition is -33.5%.

In the case of `Cc1cc(C)cc(Nc2nc3c(S(=O)(=O)c4ccccc4)nnn3c3ccccc23)c1`, the inhibition was -17.6%.

Turning to `CC(/C=N/n1c(-c2ccc(Cl)cc2)n[nH]c1=S)=C\c1ccco1`, the inhibition is -13.3%.

Turning to `O=C(O)c1ccccc1S(=O)(=O)NCC(O)COc1ccc(Br)cc1` (configuration not stated), the inhibition was 22.9%.

On to `CCC(C(=O)OC)n1cnc2c(nnn2-c2ccccc2)c1=O` (configuration not stated), for which the inhibition was -16.1% [at 20 µM].

As to `O=C(c1ccccn1)N1CCN(c2cccc(C(F)(F)F)c2)CC1`, the inhibition was -1.3%.

Turning to `NS(=O)(=O)c1ccc(CCNC(=O)CSc2nc3ccsc3c(=O)n2CCCCC(=O)O)cc1`, the inhibition is 3%.

As for `Cc1cccc(C(=O)OCC(=O)Nc2ccc(N3CCCCC3)cc2)c1O`, the inhibition is -7.8%.

In the case of `COc1ccc(C(=O)N/N=C(\C)c2ccccn2)cc1OC`, the inhibition was 95% (active).

For `COc1cc(-c2nc3ccccn3c2/N=C/c2cccc(F)c2)ccc1O`, the inhibition was -3.3%.

Regarding `CNc1ncnc(Sc2ccc(Cl)cc2)c1[N+](=O)[O-]`, the inhibition is 8.9%.

For the compound `CC(C)(C)c1ccc(OCc2cnc(Cl)s2)cc1`, the inhibition is -46.2% [at 20 µM].
